Experimental data published in PubChem BioAssay AID1159580 (chemical genetic matrix, 2015).
“And” between values parts separate entries of the source, which are not always exact repeats. Identical values can stand only once. About 2,000 (36%) of roughly 5,500 compounds were called active. Roughly 18% stayed inconclusive and do not appear here. No stated cut-off is given here; in the data, active means normalized growth mostly below about 0.91 (no sharp cut-off); inconclusive means no clear call, values can overlap the other calls; inactive means mostly above about 0.92. The list shows a part of the results.

Experiment: chemical genetic growth profiling, strain panel (AID 1159580);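 further: tested at 20 µM; growth read once vehicle control cultures reached saturation at 30 °C; 1 = growth at the plate median or of vehicle wells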
Conditions: S. cerevisiae deletion strains, growth OD

Measured: normalized growth

COc1ccc2c(c1)OCC(Cc1ccc(OC)c(OC)c1)C2=O (stereo unspecified)
active: locus YDR392W, strain spt3, stronger effect = lower value 0.544 | locus YER155C, strain BEM2 (second series), stronger effect = lower value 0.802 | locus YGL253W, strain hxk2, stronger effect = lower value 0.879 | locus YLL001W, strain dnm1, stronger effect = lower value 0.897 | locus YLR027C, strain aat2, stronger effect = lower value 0.922 | locus YNL071W, strain lat1, stronger effect = lower value 0.82 | locus YNL307C, strain MCK1, stronger effect = lower value 0.894
inactive: locus YAL013W, strain DEP1, stronger effect = lower value 0.979 | locus YAL021C, strain ccr4, stronger effect = lower value 0.982 | locus YAL026C, strain drs2, stronger effect = lower value 0.928 | locus YAL030W, strain snc1, stronger effect = lower value 0.972 | locus YBL061C, strain skt5, stronger effect = lower value 0.959 | locus YBR009C, strain hhf1, stronger effect = lower value 0.941 | locus YBR021W, strain FUR4, stronger effect = lower value 0.905 | locus YBR023C, strain chs3, stronger effect = lower value 0.958 | locus YBR171W, strain sec66, stronger effect = lower value 0.96 | locus YBR229C, strain ROT2, stronger effect = lower value 0.993 | locus YBR231C, strain swc5, stronger effect = lower value 0.924 | locus YBR279W, strain paf1, stronger effect = lower value 0.973 | locus YCL011C, strain gbp2, stronger effect = lower value 0.96 | locus YCL016C, strain dcc1, stronger effect = lower value 0.969 | locus YCL029C, strain bik1, stronger effect = lower value 0.988 | locus YCL061C, strain MRC1, stronger effect = lower value 0.923 | locus YCL069W, strain vba3, stronger effect = lower value 0.967 | locus YCR088W, strain abp1, stronger effect = lower value 0.987 | locus YDL005C, strain med2, stronger effect = lower value 0.987 | locus YDL035C, strain GPR1, stronger effect = lower value 0.954 | locus YDL040C, strain nat1, stronger effect = lower value 0.982 | locus YDL074C, strain BRE1, stronger effect = lower value 0.928 | locus YDL101C, strain DUN1, stronger effect = lower value 0.982 | locus YDL185W, strain tfp1, stronger effect = lower value 0.999 | locus YDL192W, strain arf1, stronger effect = lower value 0.986 | locus YDR001C, strain nth1, stronger effect = lower value 0.973 | locus YDR069C, strain doa4, stronger effect = lower value 0.964 | locus YDR101C, strain arx1, stronger effect = lower value 0.974 | locus YDR137W, strain rgp1, stronger effect = lower value 0.933 | locus YDR159W, strain sac3, stronger effect = lower value 0.873 | locus YDR162C, strain NBP2, stronger effect = lower value 0.89 | locus YDR195W, strain ref2 1.06 | locus YDR297W, strain sur2, stronger effect = lower value 0.949 | locus YDR318W, strain mcm21, stronger effect = lower value 0.978 | locus YDR334W, strain swr1, stronger effect = lower value 0.98 | locus YDR335W, strain msn5, stronger effect = lower value 0.986 | locus YDR388W, stronger effect = lower value 1.01 | locus YDR502C, strain sam2, stronger effect = lower value 0.973 | locus YEL003W, strain gim4, stronger effect = lower value 0.947 | locus YEL037C, strain rad23, stronger effect = lower value 0.986 | locus YEL061C, strain CIN8 (second series), stronger effect = lower value 0.985 | locus YEL061C, strain CIN8, stronger effect = lower value 0.987 | locus YER015W, strain faa2, stronger effect = lower value 0.968 | locus YER016W, strain bim1, stronger effect = lower value 0.976 | locus YER110C, stronger effect = lower value 0.988 | locus YER111C, strain swi4, stronger effect = lower value 0.982 | locus YER155C, strain BEM2, stronger effect = lower value 0.999 | locus YER167W, strain BCK2, stronger effect = lower value 0.997 | locus YFR010W, strain ubp6, stronger effect = lower value 0.97 | locus YGL078C, strain dbp3, stronger effect = lower value 0.998 | locus YGL086W, strain mad1, stronger effect = lower value 0.965 | locus YGL167C, strain pmr1, stronger effect = lower value 0.964 | locus YGL173C, strain kem1, stronger effect = lower value 0.963 | locus YGL227W, strain vid30, stronger effect = lower value 0.974 | locus YGL240W, strain doc1, stronger effect = lower value 0.898 | locus YGL248W, strain PDE1, stronger effect = lower value 0.954 | locus YGR078C, strain PAC10, stronger effect = lower value 0.905 | locus YGR135W, strain pre9, stronger effect = lower value 0.993 | locus YGR252W, strain gcn5, stronger effect = lower value 0.834 | locus YHR013C, strain ard1, stronger effect = lower value 0.907 | locus YHR027C, strain rpn1, stronger effect = lower value 0.967 | locus YHR030C, strain SLT2, stronger effect = lower value 0.989 and 0.988 | locus YHR079C, strain IRE1 (second series), stronger effect = lower value 1 | locus YHR079C, strain IRE1, stronger effect = lower value 1.01 | locus YHR094C, strain hxt1, stronger effect = lower value 1.01 | locus YHR129C, strain ARP1, stronger effect = lower value 0.976 | locus YHR142W, strain chs7, stronger effect = lower value 0.897 | locus YHR200W, strain rpn10, stronger effect = lower value 0.992 | locus YIL066C, strain RNR3, stronger effect = lower value 0.915 | locus YIL073C, strain SPO22, stronger effect = lower value 0.925 | locus YIL125W, strain kgd1, stronger effect = lower value 0.991 | locus YIR030C, strain dcg1, stronger effect = lower value 0.99 | locus YJL092W, strain hpr5, stronger effect = lower value 0.981 | locus YJL095W, strain BCK1 (second series), stronger effect = lower value 0.979 | locus YJL095W, strain BCK1, stronger effect = lower value 0.887 and 1.01 | locus YJL115W, strain asf1, stronger effect = lower value 0.974 | locus YJL129C, strain trk1, stronger effect = lower value 0.892 | locus YJL134W, strain LCB3, stronger effect = lower value 0.994 | locus YJL154C, strain vps35, stronger effect = lower value 0.98 | locus YJL164C, strain tpk1, stronger effect = lower value 0.96 | locus YJL166W, strain qcr8, stronger effect = lower value 0.909 | locus YJL168C, strain set2, stronger effect = lower value 0.994 | locus YJL187C, strain SWE1 (second series), stronger effect = lower value 0.965 | locus YJR043C, strain POL32, stronger effect = lower value 0.97 | locus YJR066W, strain TOR1, stronger effect = lower value 0.955 | locus YJR075W, strain HOC1, stronger effect = lower value 0.972 | locus YKL009W, strain mrt4, stronger effect = lower value 0.984 | locus YKL068W, stronger effect = lower value 0.982 | locus YKL085W, strain MDH1 (second series), stronger effect = lower value 0.995 | locus YKL085W, strain MDH1, stronger effect = lower value 0.995 | locus YKL160W, strain elf1, stronger effect = lower value 0.955 | locus YKR001C, strain vps1, stronger effect = lower value 0.998 | locus YKR026C, strain gcn3, stronger effect = lower value 0.976 | locus YKR091W, strain srl3, stronger effect = lower value 0.991 | locus YLL026W, stronger effect = lower value 0.963 | locus YLL041C, strain sdh2, stronger effect = lower value 0.983 | locus YLR039C, strain RIC1, stronger effect = lower value 0.958 | locus YLR058C, strain SHM2, stronger effect = lower value 0.98 | locus YLR102C, strain apc9, stronger effect = lower value 0.998 | locus YLR113W, strain HOG1, stronger effect = lower value 0.931 | locus YLR221C, strain rsa3, stronger effect = lower value 0.922 | locus YLR258W, strain gsy2, stronger effect = lower value 0.968 | locus YLR262C, strain YPT6 (second series), stronger effect = lower value 0.88 | locus YLR262C, strain YPT6, stronger effect = lower value 0.869 | locus YLR268W, strain sec22, stronger effect = lower value 0.963 | locus YLR320W, strain mms22, stronger effect = lower value 0.879 | locus YLR330W, strain CHS5, stronger effect = lower value 0.961 | locus YLR342W, strain FKS1 (second series), stronger effect = lower value 0.921 | locus YLR342W, strain FKS1, stronger effect = lower value 0.951 | locus YLR357W, strain rsc2, stronger effect = lower value 0.945 | locus YLR370C, strain arc18, stronger effect = lower value 0.972 | locus YLR371W, strain rom2, stronger effect = lower value 0.985 | locus YLR384C, strain iki3, stronger effect = lower value 0.976 | locus YLR418C, strain cdc73, stronger effect = lower value 0.842 | locus YML016C, strain PPZ1, stronger effect = lower value 0.995 | locus YML032C, strain rad52, stronger effect = lower value 0.984 | locus YML120C, strain ndi1, stronger effect = lower value 0.965 | locus YML124C, strain tub3, stronger effect = lower value 0.986 | locus YMR058W, strain fet3, stronger effect = lower value 0.938 | locus YMR078C, strain ctf18, stronger effect = lower value 1 | locus YMR125W, strain sto1, stronger effect = lower value 0.994 | locus YMR129W, stronger effect = lower value 0.981 | locus YMR205C, strain PFK2, stronger effect = lower value 0.896 | locus YMR223W, strain ubp8, stronger effect = lower value 1 | locus YMR231W, strain pep5, stronger effect = lower value 0.993 | locus YMR307W, strain GAS1, stronger effect = lower value 0.83 | locus YNL067W, strain RPL9B, stronger effect = lower value 0.968 | locus YNL128W, strain TEP1, stronger effect = lower value 0.991 | locus YNL183C, strain NPR1, stronger effect = lower value 0.961 | locus YNL209W, strain ssb2, stronger effect = lower value 0.987 | locus YNL233W, strain BNI4, stronger effect = lower value 0.919 | locus YNL248C, strain rpa49, stronger effect = lower value 0.928 | locus YNL250W, strain rad50, stronger effect = lower value 0.998 | locus YNL271C, strain bni1, stronger effect = lower value 0.989 | locus YNL298W, strain CLA4, stronger effect = lower value 0.98 | locus YNL322C, strain KRE1 (second series), stronger effect = lower value 0.982 | locus YNL322C, strain KRE1, stronger effect = lower value 0.985 | locus YNR049C, strain mso1, stronger effect = lower value 0.985 | locus YNR052C, strain pop2, stronger effect = lower value 0.989 | locus YOL006C, strain TOP1, stronger effect = lower value 0.784 | locus YOL012C, strain htz1 0.731 | locus YOL147C, strain pex11, stronger effect = lower value 0.98 | locus YOR001W, strain rrp6, stronger effect = lower value 0.923 | locus YOR061W, strain CKA2, stronger effect = lower value 0.984 | locus YOR069W, strain VPS5, stronger effect = lower value 0.993 | locus YOR070C, strain gyp1, stronger effect = lower value 0.937 | locus YOR080W, strain dia2, stronger effect = lower value 0.967 | locus YOR083W, strain WHI5, stronger effect = lower value 0.936 | locus YOR106W, strain vam3, stronger effect = lower value 0.978 | locus YOR136W, strain idh2, stronger effect = lower value 0.99 | locus YOR144C, strain elg1, stronger effect = lower value 0.978 | locus YOR184W, strain ser1, stronger effect = lower value 0.884 | locus YOR231W, strain MKK1, stronger effect = lower value 1.02 | locus YOR265W, strain rbl2, stronger effect = lower value 1 | locus YOR270C, strain vph1, stronger effect = lower value 0.821 | locus YOR290C, strain snf2, stronger effect = lower value 0.935 | locus YOR316C, strain cot1, stronger effect = lower value 1 | locus YPL051W, strain arl3, stronger effect = lower value 0.922 | locus YPL055C, strain LGE1, stronger effect = lower value 0.896 | locus YPL078C, strain atp4, stronger effect = lower value 0.939 | locus YPL106C, strain sse1, stronger effect = lower value 0.94 | locus YPL240C, strain hsp82, stronger effect = lower value 0.993 | locus YPL241C, strain CIN2, stronger effect = lower value 0.99 | locus YPL256C, strain CLN2, stronger effect = lower value 1.02 | locus YPR119W, strain clb2, stronger effect = lower value 0.98 | locus YPR141C, strain kar3, stronger effect = lower value 0.992 | locus YPR163C, strain tif3, stronger effect = lower value 0.969 | locus YPR167C, strain met16, stronger effect = lower value 0.965 | strain wtn01, stronger effect = lower value 0.971
